Screening data as filed in PubChem.
Shn3 3UTR inh: inhibitors of Schnurri-3 3'UTR reporter in osteoblasts; 360,000 compounds, 0.52% hits; AID 588674; Clone20 osteoblast Shn3 3'UTR firefly luciferase, 24 h; inhibition, % at 12.5 µM;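 active means mean inhibition of at least 75% with every replicate also reaching 75%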;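 further: 0% = median of neutral control wells and 100% = pilot-screen positive control compound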
LMP1 NFkB inh: reduces LMP1-driven NF-kappaB luciferase signal; LMP1-induced NF-kappaB luciferase reporter cells, luminescence; inhibition, % at 12.5 µM; 350,000 compounds, 0.69% hits; in the data active means inhibition above about 41%;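 further: 0% = neutral control wells and 100% = reference inhibitor control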
MITF TRPM1 inh: reduces MITF-dependent TRPM1 promoter luciferase signal | SK-MEL-5 TRPM1 promoter luciferase, 24 h | inhibition, % at 12.5 µM | 330,000 compounds, 0.83% hits;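 active means mean inhibition across replicates of 60% or more, whatever share of single replicates reaches that level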
TWEAK-Fn14 inh: blocks TWEAK-Fn14 interaction in a reporter cell assay | TWEAK-stimulated Fn14 reporter cells, luciferase luminescence, 8 h | inhibition, % at 10 µM | 360,000 compounds, 2% hits; in the data active means inhibition above about 50%
HIF-2a block: HIF-2a inhibition; 786-0 RCC cells HIF-2a reporter, luciferase luminescence, overnight; inhibition, % at 18.8 µM; 360,000 compounds, 0.72% hits;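 active means inhibition of the luminescence signal of 40% or more relative to plate controls, in a single-dose primary screen at 18.75 µM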
TROY signal inh: TROY signaling inhibition; Q293 LMP1-TROYcd NF-kB luciferase reporter, 4 h; inhibition, % at 10 µM; 360,000 compounds, 0.98% hits;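 active means compounds whose plate-normalised and pattern-corrected inhibition of the luciferase reporter signal at the single screening dose is 50% or more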
Active calls of the source: *; nt = no result shown. Sampled rows, rich in hits. Any-hit rate of the full collection: about 3.4%.

SMILES	Shn3 3UTR inh	LMP1 NFkB inh	MITF TRPM1 inh	TWEAK-Fn14 inh	HIF-2a block	TROY signal inh
O=S(=O)(c1cccs1)N1CCN(CC(O)COc2cc(Cl)ccc2Cl)CC1 (stereo unspecified)	80	24	2	30	17	52*
Cc1c(CN(C)C)c2c(n1Cc1ccccc1)C(=O)c1ccccc1-2	-7	0	-23	62*	2	2
COc1ccccc1C1C(C(=O)c2cc3ccccc3o2)=C(O)C(=O)N1CCN(C)C (stereo unspecified)	12	-3	4	-16	-14	-28
CCOC(=O)C1CCCN(c2ncnc3c2cnn3-c2ccc(Cl)cc2)C1 (stereo unspecified)	-4	13	38	63*	-17	43
COc1ccc(NC(=O)c2cc(C3CCCCN3C(=O)OCCF)on2)c(C)c1 (stereo unspecified)	16	nt	nt	15	11	-11
CCOc1ccc(CN(CCC#N)C(=S)NC(=O)c2ccccc2)cc1	5	0	8	-5	17	-9
O=C(COC(=O)c1ccc([N+](=O)[O-])s1)c1ccc[nH]1	-2	7	8	-19	-8	-17
O=[N+]([O-])c1ccc(S(=O)(=O)N2CCN(c3ccccn3)CC2)cc1	-7	-2	nt	7	11	-12
O=C(/C=C/c1cccc([N+](=O)[O-])c1)n1cnc2ccccc21	92*	7	67*	103*	28	20
Cc1ccc2c(CN3CCC(C)CC3)cc(=O)oc2c1C	-30	-5	-88	6	-263	-41
Fc1cccc2sc(Nc3nnc(-c4ccccc4)o3)nc12	-18	-4	-10	103*	-172	-47
CCN(C(=O)CSc1nnc(-c2cccc(Cl)c2)n1N)c1c(N)n(Cc2ccccc2)c(=O)[nH]c1=O	3	3	-5	3	6	-10
C#CCN(C[C@@H]1[C@@H](OC(=O)NCc2ccccc2F)[C@@H](OC(=O)NCc2ccccc2F)Cn2c(=O)n(CCCCCC)c(=O)n21)S(=O)(=O)c1ccc(C)cc1	19	-29	nt	12	6	-5
CCCN(CCC)Cc1cc(=O)oc2cc(C)c(C)cc12	-11	nt	nt	-5	8	-7
Cc1ccc(C(=O)OCC(=O)NCc2ccco2)cc1	4	-1	-10	-7	-4	-10
CCOc1cc(CNc2ccc(N3CCCC3)cc2)cc(Cl)c1OC	-3	-8	32	59*	-29	32
Cc1cc(C)c2c(=O)n(CC(=O)N3CCC(N4CCCCC4)CC3)sc2n1	-15	-11	4	-8	12	3
CCCCCc1cc(=O)oc2c(C(CCN3CCCCC3)c3ccc(OC)cc3)c(OC)cc(OC)c12 (stereo unspecified)	31	-4	92*	-1	-1	15
CCC(=O)NNC(=O)CSc1nnc(-c2ccccc2)c(-c2ccccc2)n1	2	85*	8	-13	13	11
Cc1ccc(N2C(=O)c3cccc4c([N+](=O)[O-])ccc(c34)C2=O)c2cccnc12	92*	38	74*	36	20	16
COC1=C(c2ccccc2)C(=O)c2ccccc2C1=O	-33	2	75*	11	4	24
Cc1ccc(/C=N/NC(=O)Cn2nnc(N)n2)o1	3	-2	-4	87*	11	-1
O=C(Cc1ccc(Cl)cc1)Nc1ccc(N2CCN(C(=O)c3ccco3)CC2)cc1	90*	13	5	0	19	7
O=C(Nc1ccc2oc(-c3ccncc3)nc2c1)c1ccccc1	-4	4	3	-6	-67	1
CCCN(C)C1CN(Cc2cn(Cc3cccc(C(F)(F)F)c3)nn2)S(=O)(=O)C1 (stereo unspecified)	nt	nt	nt	28	-2	-5
SMILES	Shn3 3UTR inh	LMP1 NFkB inh	MITF TRPM1 inh	TWEAK-Fn14 inh	HIF-2a block	TROY signal inh
CC(=O)N1CCN(c2ccc(NC(=O)c3ccc(Br)o3)cc2Cl)CC1	nt	-7	16	-3	-96	-11
Cc1ccc(C(C)C)cc1S(=O)(=O)Nc1cccnc1	13	5	14	-9	2	-5
N#Cc1c(SCc2ccc(Cl)cc2)sc(C(=O)c2ccccc2)c1N	7	1	1	89*	-13	-1
CCN(CC)CCNC(=O)C1CCN(S(=O)(=O)c2c(C)noc2/C=C/c2ccccc2F)CC1	-28	0	77*	-7	1	-4
COc1ccc(-c2nnc(Sc3nc4ccccc4o3)c3ccccc23)cc1	-11	0	-5	74*	39	-22
Cc1ccc(N2Cc3ccccc3C2=O)cc1	-20	14	-3	53*	-178	-14
COc1ccc(CNC(=O)Cn2ccc3cc(S(=O)(=O)N4CCCC4)ccc32)cc1OC	-15	6	-1	-11	2	12
O=C1C(=Cc2ccc(Cl)cc2)CCc2ccccc21	-67	nt	nt	70*	-214	54*
CC(C)(C)c1ccc(C(=O)c2c[nH]c(C(=O)O)c2)cc1	-2	-15	14	50*	-121	14
CCCC1Cc2c(sc3nc(SC)nc(N)c23)CO1 (stereo unspecified)	nt	6	-9	68*	-20	-24
O=[N+]([O-])c1ccc(Nc2ccccc2)c2nonc12	-38	8	0	30	4	11
Cc1nc(Nc2nc(CSc3nc4ccccc4[nH]3)cc(=O)[nH]2)nc2ccccc12	78	8	7	92*	-23	46
Cc1nc(C(F)(F)F)ccc1C(=O)N1CCC1(C)C(=O)NS(=O)(=O)c1c(C)noc1C (stereo unspecified)	-13	nt	nt	-81	12	19
COc1ccc(CCNC(=O)C(C)n2nc(C)c3c(C)n(-c4ccc(C)cc4)nc3c2=O)c(OC)c1 (stereo unspecified)	50	29	23	38	10	20
CCC(CC)NC(=O)Nc1cccc(C)c1C	-2	0	-15	-1	27	-1
CC(C)Cc1nc(N2CCN(C(=O)c3ccco3)CC2)c(C#N)c2c1CCCC2	8	7	16	-12	9	53*
NC(=S)NN=C1c2cc(OCCN3CCOCC3)ccc2-c2ccc(OCCN3CCOCC3)cc21	22	-5	79*	6	19	75*
Cc1ccnc(N/C=C(/NC(=O)c2ccccc2)C(=O)NN)n1	2	5	-2	-5	7	8
COCCSc1nnc(NC(=O)c2ccc([N+](=O)[O-])cc2)s1	7	7	-16	-4	-35	-22
Cc1ccc(C(=O)N/N=C/c2c(O)ccc3ccccc23)cn1	94*	65*	60	9	-34	-10
